Results from PubChem BioAssay (Tox21).
Inconclusive results are not listed. Calls of active or inactive are those of the source. The call rests on the fitted dose curve; in most records, active means well fitted curve in the direction sought with a large enough effect in the repeat runs; inconclusive means weak or mixed curves; inactive means no such curve, though single readings can be large; an effect the other way counts as inactive or inconclusive.

Key:
[1] = qHTS RealTime-Glo MT Cell Viability Assay in HEK293 cells - 0 hour (AID 1224880); further: top concentration of the series differs between compounds; nearly all actives have a fitted effect of over 45% in size
Summary of the method: (§1)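 Luminescence readout at each listed time point; HEK293, 600 cells/well, RealTime-Glo MT reagent added with cells; compounds pinned (23 nL in DMSO) after 5 h at 37 C; continuous culture at 37 C.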

[2] = A CellTox Green Cytotoxicity Assay to monitor cytotoxicity in HEK293 cells - 32 hour (AID 1224881); further: nearly all actives have a fitted effect of over 40% in size
Summary of the method: (§2)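 Read-out: fluorescence of a cell-impermeant cyanine dye staining DNA of dead cells, proportional to cytotoxicity. HEK293, 600 cells/well with reagent, compound (23 nL DMSO) added after 5 h; reads at 0, 8, 16, 24, 32, 40 h.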

[3] = A CellTox Green Cytotoxicity Assay to monitor cytotoxicity in HepG2 cells - 0 hour (AID 1224882); further: nearly all actives have a fitted effect of over 35% in size
Summary of the method: (§3)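 HepG2, 600 cells/well premixed w/ CellTox Green; 5 h settle, 37 C/5% CO2; pintool cpd add (DMSO); 37 C, 40 h; fluorescence read at 0, 8, 16, 24, 32, 40 h.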

[4] = A CellTox Green Cytotoxicity Assay to monitor cytotoxicity in HepG2 cells - 32 hour (AID 1224883); further: nearly all actives have a fitted effect of over 50% in size
Summary of the method: as §3

[5] = A CellTox Green Cytotoxicity Assay to monitor cytotoxicity in HEK293 cells - 8 hour (AID 1224884); further: nearly all actives have a fitted effect of over 35% in size
Summary of the method: as §2

[6] = qHTS RealTime-Glo MT Cell Viability Assay in HepG2 cells - 16 hour (AID 1224885); further: nearly all actives have a fitted effect of over 50% in size
Summary of the method: (§4)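 HepG2 cells (600/well) were dispensed with RealTime-Glo reagents, incubated 5 h at 37 °C, then treated with compounds in DMSO for up to 40 h. Nonlytic NanoLuc luminescence reflecting viable cells was read at each stated time point.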

[7] = qHTS RealTime-Glo MT Cell Viability Assay in HEK293 cells - 24 hour (AID 1224886); further: top concentration of the series differs between compounds; nearly all actives have a fitted effect of over 50% in size
Summary of the method: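 HEK293 cells seeded with NanoLuc/prosubstrate reagent, rested 5 h at 37 C, then dosed and kept at 37 C up to 40 h. Nonlytic real-time luminescence from viable cells read at 0, 8, 16, 24, 32 and 40 h.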

[8] = qHTS RealTime-Glo MT Cell Viability Assay in HEK293 cells - 8 hour (AID 1224887); further: top concentration of the series differs between compounds; nearly all actives have a fitted effect of over 50% in size
Summary of the method: as §1

[9] = A CellTox Green Cytotoxicity Assay to monitor cytotoxicity in HEK293 cells - 16 hour (AID 1224888); further: nearly all actives have a fitted effect of over 35% in size
Summary of the method: as §2

[10] = qHTS RealTime-Glo MT Cell Viability Assay in HepG2 cells - 0 hour (AID 1224889); further: nearly all actives have a fitted effect of over 50% in size
Summary of the method: as §4
On the % scale 0 is the no-effect control and ±100 the full control effect.

C[Si](C)(C)C
inactive: Potency [1] | Potency [2] | outcome [3] | Potency [4] | Potency [5] | outcome [6] | Potency [7] | Potency [8] | outcome [9] | Potency [10]

CCN1CCc2nc(N)oc2CC1
inactive: Potency [1] | Potency [2] | outcome [3] | Potency [4] | Potency [5] | outcome [6] | Potency [7] | Potency [8] | outcome [9] | Potency [10]

CCCCN
inactive: Potency [1] | Potency [2] | outcome [3] | Potency [4] | Potency [5] | outcome [6] | Potency [7] | Potency [8] | outcome [9] | Potency [10]

CCOC(=O)CC(=O)c1ccccc1
inactive: Potency [1] | Potency [2] | outcome [3] | Potency [4] | Potency [5] | outcome [6] | Potency [7] | Potency [8] | outcome [9] | Potency [10]

C=C(C)C(=O)OCC(C)(C)COC(=O)C(=C)C
inactive: Potency [1] | Potency [2] | outcome [3] | Potency [4] | Potency [5] | outcome [6] | Potency [7] | Potency [8] | outcome [9] | Potency [10]

CC(C)(C)c1n[nH]c(=S)n(N)c1=O
inactive: Potency [1] | Potency [2] | outcome [3] | Potency [4] | Potency [5] | outcome [6] | Potency [7] | Potency [8] | outcome [9] | Potency [10]

CCC(C=O)CC
inactive: Potency [1] | Potency [2] | outcome [3] | Potency [4] | Potency [5] | outcome [6] | Potency [7] | Potency [8] | outcome [9] | Potency [10]

CN=C(NC#N)Nc1ccc(C2=NNC(=O)CC2C)cc1 (stereo not given)
inactive: Potency [1] | Potency [2] | outcome [3] | Potency [4] | Potency [5] | outcome [6] | Potency [7] | Potency [8] | outcome [9] | Potency [10]

Cc1ccsc1/C=C/C1=NCCCN1C
inactive: Potency [1] | Potency [2] | outcome [3] | Potency [4] | Potency [5] | outcome [6] | Potency [7] | Potency [8] | outcome [9] | Potency [10]

CC(COC(C)(C)C)OCCCO (stereo not given)
inactive: Potency [1] | Potency [2] | outcome [3] | Potency [4] | Potency [5] | outcome [6] | Potency [7] | Potency [8] | outcome [9] | Potency [10]

O=C1O[C@@H]2[C@@H](O)[C@H](O)O[C@@H]2[C@H]1O
inactive: Potency [1] | Potency [2] | outcome [3] | Potency [4] | Potency [5] | outcome [6] | Potency [7] | Potency [8] | outcome [9] | Potency [10]

O=S(O)(O)=S
inactive: activity change, negative = cytotoxicity [1] 1.11% [at 6.97 µM] | cytotoxicity increase [2] -0.289% [at 6.97 µM] | cytotoxicity [3] 8.46% [at 6.97 µM] | cytotoxicity increase [4] 0.202% [at 6.97 µM] | cytotoxicity increase [5] -1.12% [at 6.97 µM] | activity change, negative = cytotoxic [6] 1% [at 6.97 µM] | activity change, negative = cytotoxicity [7] 1.38% [at 6.97 µM] | activity change, negative = cytotoxicity [8] 0.371% [at 6.97 µM] | activity change [9] -0.887% [at 6.97 µM] | activity change, negative = cytotoxicity [10] -0.126% [at 6.97 µM]

CC(=O)/C=C/C1C(C)=CCC(C)C1(C)C (stereo not given)
inactive: Potency [1] | Potency [2] | outcome [3] | Potency [4] | Potency [5] | outcome [6] | Potency [7] | Potency [8] | outcome [9] | Potency [10]

C=Cc1ccccn1
inactive: Potency [1] | Potency [2] | outcome [3] | Potency [4] | Potency [5] | outcome [6] | Potency [7] | Potency [8] | outcome [9] | Potency [10]

COc1ccc(OC)c(Cl)c1
inactive: Potency [1] | Potency [2] | outcome [3] | Potency [4] | Potency [5] | outcome [6] | Potency [7] | Potency [8] | outcome [9] | Potency [10]

CCCCNC1CC(C)(C)NC(C)(C)C1
inactive: Potency [1] | Potency [2] | outcome [3] | Potency [4] | Potency [5] | outcome [6] | Potency [7] | Potency [8] | outcome [9] | Potency [10]

COc1cc(N)ccc1C
inactive: Potency [1] | Potency [2] | outcome [3] | Potency [4] | Potency [5] | outcome [6] | Potency [7] | Potency [8] | outcome [9] | Potency [10]

O=C(O)Cc1cn(-c2ccccc2)nc1-c1ccc(Cl)cc1
inactive: Potency [1] | Potency [2] | outcome [3] | Potency [4] | Potency [5] | outcome [6] | Potency [7] | Potency [8] | outcome [9] | Potency [10]

CCC(C)(CCC(C)C)C(=O)O (stereo not given)
inactive: Potency [1] | Potency [2] | outcome [3] | Potency [4] | Potency [5] | outcome [6] | Potency [7] | Potency [8] | outcome [9] | Potency [10]

COCCc1ccc(OCC2CO2)cc1 (stereo not given)
inactive: Potency [1] | Potency [2] | outcome [3] | Potency [4] | Potency [5] | outcome [6] | Potency [7] | Potency [8] | outcome [9] | Potency [10]

COC(=O)[C@@H]1[C@H]2C[C@H]3c4[nH]c5ccccc5c4CCN3C[C@@H]2CC[C@@H]1O
inactive: Potency [1] | Potency [2] | outcome [3] | Potency [4] | Potency [5] | outcome [6] | Potency [7] | Potency [8] | outcome [9] | Potency [10]

CCOCCOCCOCC
inactive: Potency [1] | Potency [2] | outcome [3] | Potency [4] | Potency [5] | outcome [6] | Potency [7] | Potency [8] | outcome [9] | Potency [10]
